Consider 36 compounds from PubChem BioAssay (EPA / NIEHS).

“And” between values parts separate entries of the source, which are not always exact repeats. Identical values can stand only once. Inconclusive results are not listed. A structure can be active in one record and inactive in another. The source made the active and inactive calls. The calls were made as follows: active = hit-call score of the fitted dose curve at least 0.9, where 1 is the maximum; inconclusive = response in the unintended direction; inactive = score below 0.9.

Cellular tumor antigen p53 (Homo sapiens), sequence (P04637 whole entry, looked up, the tested form may be a part): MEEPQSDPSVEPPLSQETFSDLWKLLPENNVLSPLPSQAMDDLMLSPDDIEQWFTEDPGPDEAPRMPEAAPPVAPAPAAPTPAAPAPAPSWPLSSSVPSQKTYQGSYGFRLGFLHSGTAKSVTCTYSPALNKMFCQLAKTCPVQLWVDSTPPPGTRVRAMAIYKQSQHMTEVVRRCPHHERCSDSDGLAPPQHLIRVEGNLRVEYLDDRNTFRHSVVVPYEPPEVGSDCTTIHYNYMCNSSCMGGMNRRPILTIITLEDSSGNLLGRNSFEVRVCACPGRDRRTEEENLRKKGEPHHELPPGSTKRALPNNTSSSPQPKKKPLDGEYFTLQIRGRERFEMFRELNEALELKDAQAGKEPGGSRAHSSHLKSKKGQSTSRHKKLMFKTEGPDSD

This assay concerns the target Cellular tumor antigen p53 (Homo sapiens) (UniProt P04637). Description: TOX21_p53_BLA_p3_ratio: Tox21 HCT-116 p53 Agonism Beta-lactamase Assay, Ratio, Phase 3 (AID 2283596). The text has this: TOX21_p53_BLA_p3 is a cell-based, single-readout assay that uses HCT116, a human intestinal cell line, […] in a 1536-well plate.TOX21_p53_BLA_p3_ratio is an assay readout measuring reporter gene via receptor activity and designed using inducible reporter (beta lactamase induction) detected with GAL4 b-lactamase reporter gene. The signal is derived from the ratio of cleaved (ch2) to uncleaved (ch1) reporter gene substrate used as the measure of target activity.Data from the assay component TOX21_p53_BLA_p3_ratio was analyzed into 1 assay endpoint. This assay endpoint, TOX21_p53_BLA_p3_ratio, was analyzed in the positive analysis fitting direction relative to DMSO as the negative control and baseline of activity. Using a type of inducible reporter, gain-of-signal activity can be used to understand changes in the reporter gene as they relate to the gene TP53. Furthermore, this assay endpoint can be referred to as a primary readout, because this assay has produced multiple assay endpoints where this ratio serves a reporter gene function to understand target activity. To generalize the intended target to other relatable targets, this assay endpoint is annotated to the DNA binding intended target family, where the subfamily is tumor suppressor.
Thawing Method: Place 14 mL of pre-warmed thaw medium into a 15 mL of conical tub. Remove the vial of cells to be thawed from liquid nitrogen and thaw rapidly by placing at 37C in a water bath with gentle agitation for 1-2 minutes. Decontaminate the vial by wiping with 70% ethanol before opening in a biological safety cabinet. Transfer the vial contents drop-wise into 14 mL of thaw medium in a sterile 15-mL conical tub. Centrifuge cells at 900 rpm for 4 minutes and resuspend in thaw medium. Transfer contents to the T75 tissue culture flask containing Thaw Medium and place flask in a humidified 37C/5% CO2 incubator. Switch to growth medium at first passage.Propagation Method: Aspirate medium, rinse once in DPBS, add 0.25% Trypsin/EDTA and swirl to coat the cell evenly. Add an equal volume of Growth Medium to inactivate Trypsin after 2-3 minutes incubation at 37C. Centrifuge cells at 900 rpm for 4 minutes and resuspend in growth medium. Cell should be passage or fed at least twice a week.Assay Protocol: Harvest cells from culture in growth medium and resuspend in assay medium. 2.2 Dispense 4000 cells/5 uL/well into 1536-well black/clear bottom plates using a Multidrop dispenser. After the cells were incubated at 37C for 5 hours, 23 nL of compounds dissolved in DMSO were transferred to the assay plate by a PinTool resulting in a 217-fold dilution. Incubate the plates for 16 hours at 37C, 5% CO2. Add 1 uL of 6X LiveBLAzer FRET B/G (CCF4-AM) Substrate Mixture to each well using a BioRAPTR dispenser and incubate the plates at room temperature for 2 hours. Measure fluorescence intensity at 460 and 530 nm emission and 405 nm excitation by an Envision detector. Data is expressed as the ratio of 460nm/530nm emissions. Add 4 uL of Cell-titer Glo to each well using BioRAPTR and incubate the plates at room temperature for 2 hours. Measure fluorescence intensity by a VewLux plate reader.
Regarding `Nc1ccc(S(N)(=O)=O)cc1`, the outcome was inactive. For `CCCCCCOC(=O)CC`, the result was inactive.

In the case of `CC[C@]12CCCN3CCc4c(n(c5ccccc45)[C@@](O)(C(=O)OC)C1)[C@@H]32`, the result was inactive.

Take `CCCCCCCCC`: the outcome was inactive.

Regarding `CC[Si](OC(C)=O)(OC(C)=O)OC(C)=O`, the result was inactive. `CC1(C)CCC(C)(C)c2cc(C(=O)Nc3ccc(C(=O)O)cc3)ccc21`: the half-maximal activity concentration (AC50) is 72.4 µM (active). With `CC(=O)O[C@H](CC(=O)[O-])C[N+](C)(C)C`, the result was inactive. `C[C@H]1C[C@H]2[C@@H]3CCC4=CC(=O)C=C[C@]4(C)[C@@]3(F)[C@@H](O)C[C@]2(C)[C@@]1(O)C(=O)COP(=O)(O)O`: the result was inactive. Consider `CCCCCCCCCCCCCCCC(=O)O`, for which the outcome was inactive. In the case of `CNCCO`, the outcome was inactive. In the case of `CC(C)(C#N)c1cc(Cn2cncn2)cc(C(C)(C)C#N)c1`, the result was inactive. Consider `O=Nc1ccc(Nc2ccccc2)cc1`, for which the half-maximal activity concentration (AC50) was 77.1 µM (active) and 61.3 µM (active). As to `O=[N+]([O-])c1cc(C(F)(F)F)ccc1Cl`, the result was inactive. Take `CC(=O)OCCOC(C)=O`: the half-maximal activity concentration (AC50) was 87.2 µM (active) and the result was inactive. For `CC(=O)Nc1ccc(C)cc1C`, the result was inactive.

On to `CCCCCCCCCCCCCOS(=O)(=O)O`, for which the outcome was inactive. Consider `O=C(O)c1cccc([N+](=O)[O-])c1`, for which the result was inactive. Same read-out and setting: then `O=C(Nc1ccccc1)c1cc([N+](=O)[O-])ccc1Cl`, with “inactive”.

Consider `CCCCCC=CCC(=O)OC`, for which the outcome was inactive. Regarding `CC(C)c1cccc(O)c1`, the outcome was inactive.

For `CCCCCCCCCCN`, the result was inactive.

`CCCCCCCCCC=O`: the outcome was inactive. The same measure, in the same setting: to `O=C(O)c1ccc([N+](=O)[O-])cc1` belongs “inactive”; to `O=C(O)COCCN1CCN(C(c2ccccc2)c2ccc(Cl)cc2)CC1` (stereo not given), “inactive”. In the case of `Cc1ccc(O)c(C(C)(C)C)c1`, the outcome was inactive and the half-maximal activity concentration (AC50) is 49.1 µM (active). Take `C#C[C@]1(O)CC[C@H]2[C@@H]3CCC4=Cc5oncc5C[C@]4(C)[C@H]3CC[C@@]21C`: the result was inactive. `O=C1c2ccccc2C(=O)N1SC1CCCCC1`: the result was inactive and the AC50 is 57 µM (active). With `COC(C)CCO` (stereo not given), the outcome was inactive. `O=C(O)CCCCCCCC(=O)O`: the outcome was inactive. Turning to `O=Cc1ccc(Cl)c([N+](=O)[O-])c1`, the result was inactive. Take `CCC(=O)/C=C/C1C(C)=CCCC1(C)C` (stereo not given): the outcome was inactive. For the compound `COC(=O)c1ccc(C)cc1`, the outcome was inactive and the half-maximal activity concentration (AC50) is 0.000353 µM (active). `COc1ccc(NC(=O)CC(C)=O)cc1`: the result was inactive. Consider `CCCCCCOC(=O)CCCCC`, for which the outcome was inactive. As for `C=C(C)[C@@H]1CCC2=CC(=O)C[C@@H](C)[C@]2(C)C1`, the result was inactive. As to `O=C1CCc2ccccc2O1`, the result was inactive.

By AC50 is commonly meant the concentration at which the activity in the assay is half-maximal.
